# Reference: PubChem BioAssay
# Unmarked numbers belong to inactive results. For some of these results: Entries with a potency or affinity are not part of this list. Calls of active or inactive are those of the source. Unless noted, how the calls were made is not given here.
# Experiments:
# [1] = antimalarial activity against Dd2 strain (AID 2302;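 active means growth inhibition above 50% at the single 2 µM test dose, taken to imply half-maximal potency below 2 µM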;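 further: 0% = DMSO untreated growth and 100% = chloroquine plus artemisinin killed control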); conditions: P. falciparum Dd2 in RBCs, LDH growth readout, 72 h; at 2 µM; hits give high values
# [2] = human hepatoma cell viability loss – ATP luminescence, cytotoxicity control for P. falciparum antimalarial project, primary screen (AID 2303;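 active means inhibition above 50%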;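 further: 0% = DMSO wells and 100% = digitonin-killed cells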); conditions: HepG2 viability, 24-48 h, at 10 µM, hits give high values
# [3] = target: L-lactate dehydrogenase (Plasmodium falciparum (isolate CDC / Honduras)) (UniProt Q27743); assay: PfLDH activity inhibition – cell lysate, 3D7 strain, counter-screen for P. falciparum growth inhibition project (AID 2304);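 further: 0% = vehicle and 100% = reference inhibitor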; conditions: P. falciparum 3D7 crude extract, LDH APAD/NBT absorbance; at 2 µM; hits give high values
# [4] = inhibition of 3D7 malaria parasite growth – strain 3D7 (AID 2306);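 further: 0% = DMSO wells and 100% = chloroquine plus artemisinin control wells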; conditions: P. falciparum 3D7 erythrocytic growth, LDH absorbance, 72 h; at 2 µM; hits give high values
# [5] = target: Calcium-dependent protein kinase 1 (Plasmodium falciparum (isolate 3D7)) (UniProt P62344); assay: PfCDPK1 kinase inhibitors, biochemical, TCAMS library (AID 1159585; cut-off not given, nearly all actives have IC50 up to about 0.98 µM;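 further: inhibitors leave more ATP so luminescence rises with inhibition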); conditions: recombinant PfCDPK1, Kinase-Glo ATP depletion luminescence
# [6] = target: Plasmodium falciparum protein kinase 6 (PK6, PF3D7_1337100) (UniProt Q8IDW1); assay: PfPK6 kinase inhibitors, biochemical, TCAMS library (AID 1159586); conditions: recombinant PfPK6, Kinase-Glo ATP depletion luminescence
# [7] = target: Protein kinase 7 (PK7), Plasmodium falciparum 3D7 (PF3D7_0213400) (UniProt Q7YTF7); assay: inhibition of Plasmodium PK7 catalytic activity – biochemical, TCAMS antimalarial set, Kinase-Glo luminescence (AID 1159587); conditions: recombinant PfPK7, Kinase-Glo ATP depletion luminescence
# [8] = target: Calcium-dependent protein kinase 4 (Plasmodium falciparum (isolate 3D7)) (UniProt Q8IBS5); assay: PfCDPK4 kinase inhibitors, biochemical, TCAMS library (AID 1159588; cut-off not given, nearly all actives have IC50 up to about 0.91 µM); conditions: recombinant PfCDPK4, Kinase-Glo ATP depletion luminescence
# Calcium-dependent protein kinase 4 (Plasmodium falciparum (isolate 3D7)), sequence (Q8IBS5 whole entry, looked up): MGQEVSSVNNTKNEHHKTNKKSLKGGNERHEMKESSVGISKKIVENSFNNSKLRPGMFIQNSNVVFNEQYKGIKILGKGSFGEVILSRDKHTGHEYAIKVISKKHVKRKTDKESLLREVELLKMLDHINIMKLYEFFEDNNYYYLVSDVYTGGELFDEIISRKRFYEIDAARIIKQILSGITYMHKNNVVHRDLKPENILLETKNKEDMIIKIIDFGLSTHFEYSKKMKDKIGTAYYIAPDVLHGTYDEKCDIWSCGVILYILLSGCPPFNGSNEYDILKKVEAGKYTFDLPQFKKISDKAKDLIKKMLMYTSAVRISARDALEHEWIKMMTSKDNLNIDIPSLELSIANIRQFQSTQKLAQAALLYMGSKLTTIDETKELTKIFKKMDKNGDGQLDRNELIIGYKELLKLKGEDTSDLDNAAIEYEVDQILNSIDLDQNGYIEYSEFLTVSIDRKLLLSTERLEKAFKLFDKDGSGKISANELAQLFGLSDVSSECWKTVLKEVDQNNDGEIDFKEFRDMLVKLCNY
# Plasmodium falciparum protein kinase 6 (PK6, PF3D7_1337100), sequence (Q8IDW1 1-305): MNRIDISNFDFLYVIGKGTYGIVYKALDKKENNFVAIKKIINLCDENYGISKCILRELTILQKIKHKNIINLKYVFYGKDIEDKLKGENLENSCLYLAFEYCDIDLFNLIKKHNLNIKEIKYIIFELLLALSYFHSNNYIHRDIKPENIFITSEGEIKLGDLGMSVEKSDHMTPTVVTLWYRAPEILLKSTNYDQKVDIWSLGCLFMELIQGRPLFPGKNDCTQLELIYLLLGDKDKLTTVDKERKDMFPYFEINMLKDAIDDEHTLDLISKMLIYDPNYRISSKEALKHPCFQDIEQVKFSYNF
# Protein kinase 7 (PK7), Plasmodium falciparum 3D7 (PF3D7_0213400), sequence (Q7YTF7 1-343): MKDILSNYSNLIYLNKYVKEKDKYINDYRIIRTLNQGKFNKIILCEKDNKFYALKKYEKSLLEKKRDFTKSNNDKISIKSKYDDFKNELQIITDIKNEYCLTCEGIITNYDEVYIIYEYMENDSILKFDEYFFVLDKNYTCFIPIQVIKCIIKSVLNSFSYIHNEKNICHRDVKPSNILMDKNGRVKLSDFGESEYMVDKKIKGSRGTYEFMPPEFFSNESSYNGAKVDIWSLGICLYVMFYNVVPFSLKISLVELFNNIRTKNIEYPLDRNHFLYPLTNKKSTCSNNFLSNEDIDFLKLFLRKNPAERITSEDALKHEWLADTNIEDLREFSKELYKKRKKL
# Calcium-dependent protein kinase 1 (Plasmodium falciparum (isolate 3D7)), sequence (P62344 whole entry, looked up): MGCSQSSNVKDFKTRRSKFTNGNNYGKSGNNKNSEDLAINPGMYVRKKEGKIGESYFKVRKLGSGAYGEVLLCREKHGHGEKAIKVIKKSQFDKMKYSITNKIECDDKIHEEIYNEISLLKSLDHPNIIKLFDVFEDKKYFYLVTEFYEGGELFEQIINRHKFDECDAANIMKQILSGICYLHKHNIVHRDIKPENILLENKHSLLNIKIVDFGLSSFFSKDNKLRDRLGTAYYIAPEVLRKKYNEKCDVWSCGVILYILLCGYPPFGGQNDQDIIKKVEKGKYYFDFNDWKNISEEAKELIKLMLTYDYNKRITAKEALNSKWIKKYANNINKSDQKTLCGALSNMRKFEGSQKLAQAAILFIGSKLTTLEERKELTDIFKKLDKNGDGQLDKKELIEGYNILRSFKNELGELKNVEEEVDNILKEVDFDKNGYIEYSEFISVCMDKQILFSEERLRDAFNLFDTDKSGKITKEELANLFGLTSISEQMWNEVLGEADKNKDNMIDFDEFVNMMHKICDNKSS
# L-lactate dehydrogenase (Plasmodium falciparum (isolate CDC / Honduras)), sequence (Q27743 whole entry, looked up): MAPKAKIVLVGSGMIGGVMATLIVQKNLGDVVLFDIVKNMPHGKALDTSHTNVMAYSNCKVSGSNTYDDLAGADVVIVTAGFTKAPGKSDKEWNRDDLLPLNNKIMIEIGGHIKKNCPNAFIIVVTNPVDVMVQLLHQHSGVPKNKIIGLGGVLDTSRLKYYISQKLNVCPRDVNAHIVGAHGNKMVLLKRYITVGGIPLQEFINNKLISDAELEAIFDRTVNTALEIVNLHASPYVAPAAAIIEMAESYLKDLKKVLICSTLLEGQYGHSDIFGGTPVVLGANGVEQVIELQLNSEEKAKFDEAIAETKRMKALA
Structure (SMILES),growth inhibition [1],inhibition [2],inhibition [3] [%],growth inhibition [4],outcome [5],outcome [6],outcome [7],outcome [8]
COc1ccc2nccc([C@@H](O)CN3CCC(NC(=O)/C=C/c4ccc5[nH]c(=O)ccc5c4)CC3)c2c1,83% (active),2%,5,96% (active),inactive,inactive,inactive,inactive
O=C(c1cc(OC(F)(F)F)ccc1O)N1CCN(c2ccccc2)CC1,1%,-10%,-4,88% (active),inactive,inactive,inactive,inactive
O=C(NCCCCN1CCC(c2ccc3c(c2OCC2COCO2)CCCC3)CC1)c1ccc(-c2ccc(C(F)(F)F)cc2)cc1 (configuration not stated),45%,91% (active),-2,99% (active),inactive,inactive,inactive,inactive
Cc1ccc(S(=O)(=O)/N=C(\N)NC(N)=O)cc1,2%,26%,1,94% (active),inactive,inactive,inactive,inactive
Cc1cccc2[nH]c(-c3cccc(-c4cccc(NC(=O)c5ccncc5)c4)c3)nc12,78% (active),22%,-3,100% (active),inactive,inactive,inactive,inactive
C(=NNc1nc2ccccc2[nH]1)c1ccccc1OCc1ccccc1,90% (active),15%,6,100% (active),inactive,inactive,inactive,inactive
CCN1[C@@H](c2ccc(Cl)cc2)[C@@H](CNCc2ccccc2O)C[C@@]1(C)CO,99% (active),47%,-3,99% (active),inactive,inactive,inactive,inactive
CN(C)C(=O)c1cccc(COc2ccc(N3C(N)=NC(N)=NC3(C)C)cc2Cl)c1,,,1,,inactive,inactive,inactive,inactive
COc1ccccc1NS(=O)(=O)c1cc(C(=O)Nc2ccc(N3CCOCC3)c(S(=O)(=O)Nc3ccccc3Cl)c2)ccc1Cl,25%,-3%,-2,97% (active),inactive,inactive,inactive,inactive
Clc1ccc(CNc2ccnc(NCc3ccc4c(c3)OCCCO4)n2)c(Cl)c1,20%,50% (active),-2,94% (active),inactive,inactive,inactive,inactive
COc1ccc(S(=O)(=O)N(c2cc(Br)cc3c2OCC3)S(=O)(=O)c2ccc(OC)c(N3CCN(C)CC3)c2)cc1N1CCN(C)CC1,98% (active),67% (active),-8,81% (active),inactive,inactive,inactive,inactive
CC(C)c1sc(N2CCN(C)CC2)nc1C(=O)NCCc1ccc(Cl)c(Cl)c1,79% (active),10%,-2,98% (active),inactive,inactive,inactive,inactive
Fc1ccc2nc(-c3ccc(-c4ccc(CNCc5ccccc5)cc4)cc3)[nH]c2c1,94% (active),35%,-4,101% (active),inactive,inactive,inactive,inactive
C=CCN1CCC(N(Cc2cccc(Oc3ccccc3)c2)C(=O)C(c2ccccc2)c2ccccc2)CC1,79% (active),7%,-5,87% (active),inactive,inactive,inactive,inactive
CC(C)N1CCN(C(CN2CCN(CCCOc3ccc4ccccc4c3)CC2)c2ccc(F)cc2)CC1 (configuration not stated),91% (active),59% (active),5,101% (active),inactive,inactive,inactive,inactive
CCOC(=O)CCCOc1cc(Cc2cnc(N)nc2N)cc(OC)c1OC,3%,12%,-7,97% (active),inactive,inactive,inactive,inactive
O=C(NC1CCCCN(Cc2ccccc2O)C1)c1ccc(Cl)c(Cl)c1 (configuration not stated),96% (active),-7%,-1,96% (active),inactive,inactive,inactive,inactive
CC(=O)N1N=C(c2cccs2)Sc2c1nc(-c1ccc(Cl)cc1)n2C(C)=O,93% (active),3%,0,99% (active),inactive,inactive,inactive,inactive

Structure (SMILES),growth inhibition [1],inhibition [2],inhibition [3] [%],growth inhibition [4],outcome [5],outcome [6],outcome [7],outcome [8]
O=C(O[C@@H]1CN[C@H](C#Cc2cc3c(Nc4ccc5c(cnn5Cc5ccccc5)c4)ncnc3s2)C1)N1CCCC1,87% (active),8%,-1,99% (active),inactive,inactive,inactive,inactive
Cc1cc(N[C@@H](Cc2ccccc2)C(=O)NCc2cccs2)nc(NCC2CCCCC2)n1,92% (active),-5%,0,100% (active),inactive,inactive,inactive,inactive
Cc1nc(-c2ccc(-c3ccc(C(=O)Nc4ccc(I)c(OCC5CCCN5C)c4)cc3)c(C)c2)no1 (configuration not stated),39%,100% (active),-2,97% (active),inactive,inactive,inactive,inactive
COc1cc2c(cc1C(F)(F)F)N(C(=O)Nc1cc(-c3ccncc3)cc(-c3cccnc3)c1)CC2,50% (active),64% (active),7,95% (active),inactive,inactive,inactive,inactive
Cc1ccc(O)cc1Nc1ccnc2cc(-c3ccc(CN4CCCCC4)o3)ccc12,99% (active),16%,0,100% (active),inactive,inactive,inactive,inactive
COc1ccc(NC(=O)Nc2cccc(-c3cccc(-c4nc5ccccc5[nH]4)c3)c2)cc1,41%,41%,3,101% (active),inactive,inactive,inactive,inactive
Cc1cccc2[nH]c(-c3ccc(-c4cccc(CNCCCNS(C)(=O)=O)c4)cc3)nc12,5%,5%,2,99% (active),inactive,inactive,inactive,inactive
CC(C)(C)c1ccc(-c2csc(NC(=O)CC(c3ccccc3)c3ccccc3)n2)cc1,64% (active),3%,-6,86% (active),inactive,inactive,inactive,inactive
Clc1ccc(CNc2ccnc(NCc3cccnc3N3CCCC3)n2)c(Cl)c1,53% (active),37%,-5,85% (active),inactive,inactive,inactive,inactive
Clc1cc(Br)ccc1-c1ccc(CNCC2CCNCC2)o1,39%,100% (active),1,96% (active),inactive,inactive,inactive,inactive
CC(C)CNCc1cccc(-c2cccc(CN(CCN(C)C)C(=O)NCCc3ccccc3)c2)c1,83% (active),84% (active),-4,99% (active),inactive,inactive,inactive,inactive
CN1CCC(COc2ccc(CN3CCC(NC(=O)c4cccc(Cl)c4)CC3)cc2)CC1,13%,16%,-2,94% (active),inactive,inactive,inactive,inactive
COc1ccccc1C(C)NCC(=O)Nc1cccc(C(=O)Nc2cccc(C(F)(F)F)c2)c1 (configuration not stated),39%,34%,5,91% (active),inactive,inactive,inactive,inactive
O=C(NC(=Cc1cccc([N+](=O)[O-])c1)c1nc2ccccc2[nH]1)c1cccc(Br)c1,88% (active),-1%,0,85% (active),inactive,inactive,inactive,inactive
CCOC(=O)c1ccc(N2CCN(CCCNC(=O)/C(=C/C=C/c3cc4cc(Cl)c(Cl)cc4[nH]3)OC)CC2)cc1,72% (active),39%,4,93% (active),inactive,inactive,inactive,inactive
Cc1ccc2nc(NC#N)[nH]c2c1,-3%,7%,2,96% (active),inactive,inactive,inactive,inactive
c1ccc2c(c1)CN(Cc1ccsc1)CC1(CCN(Cc3c[nH]c4cnccc34)CC1)O2,75% (active),38%,-2,87% (active),inactive,inactive,inactive,inactive
